Reference: publication PMC5540273 (PLoS ONE, 2017)

Assays:
Settings in all cases: concentration: 1 μM, replicates: in singlicate; n = 1
MTOR = system: MTOR
MUSK = system: MUSK
MYLK2 = system: MYLK2
MYLK4 = system: MYLK4
MYLK = system: MYLK
MYO3A = system: MYO3A
MYO3B = system: MYO3B
NDR1 = system: T1, NDR1
T1 construct: gene STK38

NDR2 = system: NDR2
NEK10 = system: NEK10
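Further: KINOMEscan kinase panel screen.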

Row | Structure (SMILES) | %Inh (MTOR) | %Inh (MUSK) | %Inh (MYLK2) | %Inh (MYLK4) | %Inh (MYLK) | %Inh (MYO3A) | %Inh (MYO3B) | %Inh (NDR1) | %Inh (NDR2) | %Inh (NEK10)
1 | Cl.c1ccc(-c2ccc3c(Nc4ccc5[nH]ncc5c4)ccnc3c2)nc1 [GW440137] | 7% | 7% | 5% | 11% | 26% | 36% | 0% | 8% | 10% | 1%
2 | Cc1cccc(NC(=O)Nc2ccc(Oc3ncnc4ccn(C)c34)cc2)c1 | 26% | 17% | 0% | 0% | 0% | 0% | 5% | 30% | 0% | 0%
3 | c1ccc(-c2cnc3nccnn23)cc1 [AH20685] | 2% | 2% | 0% | 0% | 0% | 0% | 0% | 0% | 0% | 0%
4 | COc1cccc(-c2ccc3c(NC(=O)C4CC4)n[nH]c3n2)c1 [SB-710903] | 20% | 0% | 78% | 6% | 11% | 45% | 0% | 10% | 16% | 20%
5 | O=C(NC1CCN(c2ccnc(Nc3ccc(F)cc3)n2)C1)c1cc2ccccc2s1 (stereo not drawn) [GSK1379716] | 25% | 21% | 4% | 5% | 36% | 36% | 0% | 8% | 0% | 19%
6 | Cl.Cl.NCC(C(=O)Nc1cc(Br)c(-c2ccnc3[nH]ccc23)s1)c1ccccc1 (stereo not drawn) [GSK1269851] | 26% | 1% | 56% | 99.8% | 37% | 0% | 0% | 70% | 13% | 12%
7 | O=C(O)C(F)(F)F.O=C(O)C(F)(F)F.O=c1[nH]ccc2nc(N[C@@H]3CCCNC3)nc(Nc3ccc(S(=O)(=O)N4CCOCC4)cc3)c12 [GSK2177277] | 9% | 98.2% | 33% | 91.3% | 96.9% | 52% | 0% | 97.4% | 74% | 93.6%
8 | COc1cc(Nc2ncc3c(C)nc(-c4cc5ccccc5[nH]4)n3n2)cc(OC)c1OC [GW869516] | 14% | 47% | 0% | 39% | 0% | 0% | 0% | 10% | 0% | 0%
9 | Nc1ncnc2c1nc(-c1ccccc1)n2-c1ccccc1 [SKF-97293] | 8% | 11% | 0% | 25% | 32% | 13% | 38% | 32% | 14% | 21%
10 | CC(=O)N1CCN(c2ccc(Nc3nccc(-c4sc(C(C)C)nc4-c4cccc(NS(=O)(=O)c5cccc(Cl)c5)c4)n3)cn2)CC1 [GSK1660437] | 3% | 14% | 0% | 0% | 7% | 12% | 49% | 14% | 0% | 0%
11 | O=C(Nc1cccc(-c2nn3ccccc3c2-c2ccnc(Nc3cccc(F)c3)n2)c1)c1c(F)ccc(F)c1Cl [GSK357952] | 0% | 11% | 10% | 0% | 5% | 0% | 0% | 41% | 0% | 44%
12 | Cc1ccc(F)c(C(=O)Nc2cccc(-c3nn4ccccc4c3-c3ccnc(Nc4cccc(F)c4)n3)c2)c1F [GSK361061] | 13% | 22% | 17% | 0% | 33% | 10% | 0% | 15% | 0% | 11%
13 | CN(c1ccc(NC(=O)Nc2cc(C(F)(F)F)ccc2F)cc1)c1ccnc(Nc2ccc(S(N)(=O)=O)cc2)n1 [GW809893] | 0% | 95.3% | 65% | 16% | 0% | 50% | 37% | 27% | 11% | 0%
14 | NCCCC(NC(=O)c1cc(Br)c(-c2ccnc3[nH]ccc23)s1)c1ccccc1.O=C(O)C(F)(F)F.O=C(O)C(F)(F)F (stereo not drawn) [GSK1287544] | 3% | 8% | 30% | 99.6% | 23% | 0% | 0% | 95.7% | 86% | 20%
15 | CCc1ccc(-c2ccc3c(c2)-c2c(cnn2C)S(=O)(=O)N3C)cc1 | 0% | 14% | 0% | 1% | 0% | 16% | 25% | 0% | 0% | 9%
16 | Oc1cc(Nc2ccnc3cc(I)ccc23)ccc1F [GW552771] | 11% | 5% | 0% | 1% | 17% | 0% | 0% | 0% | 0% | 9%
17 | Cc1cccc(Nc2nc(N[C@H]3CCNC3)ncc2C(N)=O)c1.Cl [GSK2197149] | 0% | 0% | 0% | 81% | 16% | 2% | 0% | 0% | 0% | 56%
18 | CSc1cccc2c(-c3ccncn3)c(-c3ccc(F)cc3)nn12 [GW514786] | 24% | 7% | 0% | 0% | 23% | 13% | 0% | 13% | 12% | 2%
19 | Fc1ccc(-c2ncn(C3CCNCC3)c2-c2ccnc(Oc3ccc(-c4ccccc4)cc3)n2)cc1 [SB-245391] | 0% | 40% | 0% | 21% | 16% | 24% | 17% | 31% | 13% | 0%
20 | O=C(Nc1ccccc1F)NC1CCN(c2ccnc(Nc3ccc(F)cc3)n2)CC1 [GSK1379800] | 17% | 3% | 16% | 10% | 8% | 37% | 0% | 7% | 0% | 5%
21 | CC(C)(C)c1ccc2nccc(Nc3cccc(O)c3)c2c1 [GW856795] | 0% | 0% | 0% | 0% | 20% | 6% | 5% | 0% | 0% | 0%
22 | COC(=O)Nc1nc2cc(Oc3ccc(NC(=O)Nc4cc(C(F)(F)F)ccc4F)cn3)ccc2[nH]1.Cl.Cl [GW681170] | 2% | 99.4% | 0% | 0% | 16% | 21% | 0% | 20% | 14% | 7%
23 | COc1cc(Nc2nccc(N3CCC(NC(=O)c4cc5ccccc5s4)C3)n2)cc(OC)c1OC (stereo not drawn) [GSK1379760] | 34% | 1% | 13% | 3% | 0% | 17% | 0% | 12% | 0% | 18%

Row | Structure (SMILES) | %Inh (MTOR) | %Inh (MUSK) | %Inh (MYLK2) | %Inh (MYLK4) | %Inh (MYLK) | %Inh (MYO3A) | %Inh (MYO3B) | %Inh (NDR1) | %Inh (NDR2) | %Inh (NEK10)
24 | COc1ccc(-c2coc3ccc(-c4nnc(SCc5ccc(OC)c(C(F)(F)F)c5)o4)cc23)cc1 | 0% | 1% | 0% | 0% | 15% | 8% | 36% | 20% | 0% | 0%
25 | COc1cccc(C(=O)Nc2cccc(Oc3ccc4nc(NC(=O)C5CC5)cn4n3)c2)c1 | 0% | 0% | 0% | 0% | 33% | 14% | 0% | 19% | 10% | 0%
26 | Nc1ncc(-c2ccc3nccc(-c4ccncc4)c3c2)cc1S(=O)(=O)N1CCOCC1 [GSK1627798] | 99.3% | 0% | 0% | 0% | 20% | 0% | 0% | 6% | 0% | 16%
27 | CCn1c(-c2nonc2N)nc2c(C#CC(C)(C)O)nc(OC[C@H](N)c3ccccc3)cc21 [GSK943949] | 20% | 0% | 0% | 0% | 12% | 0% | 0% | 34% | 2% | 34%
28 | COC(=O)Nc1nc2ccc(Oc3ccc(NC(=O)Nc4cc(C(F)(F)F)ccc4F)cc3)cc2n1C.Cl [GW692089] | 28% | 98.5% | 36% | 0% | 0% | 17% | 0% | 24% | 45% | 1%
29 | O=c1[nH]cc(-c2ccc(N3CCOCC3)cc2)c2sc(-c3cn[nH]c3)cc12 [GSK2276055] | 8% | 0% | 3% | 48% | 18% | 53% | 0% | 30% | 29% | 0%
30 | COc1cc(Nc2nccc(-c3c(-c4cccc(NC(=O)c5c(F)cccc5F)c4)nn4ncccc34)n2)cc(OC)c1OC [GSK327238] | 8% | 25% | 10% | 7% | 9% | 38% | 40% | 20% | 0% | 15%
31 | O=C(Nc1n[nH]c2cc(-c3ccoc3)ccc12)C1CC1 [SB-738481] | 0% | 0% | 89% | 19% | 29% | 0% | 0% | 6% | 0% | 0%
32 | Cc1ccc(C(=O)Nc2ccc(Nc3ccnc4cc(-c5nccs5)ccc34)cc2O)cc1.Cl [GW494702] | 6% | 4% | 11% | 0% | 0% | 34% | 6% | 2% | 9% | 0%
33 | Nc1ncc(-c2cccnc2)c2scc(-c3ccc4c(c3)CCN4C(=O)Cc3ccccc3)c12 [GSK683281] | 0% | 39% | 32% | 11% | 33% | 17% | 6% | 29% | 0% | 14%
34 | O=C(Nc1cccc(Oc2ccc3nc(NC(=O)C4CC4)cn3n2)c1)c1ccccc1C(F)(F)F | 15% | 11% | 0% | 0% | 10% | 0% | 0% | 26% | 0% | 0%
35 | COCCOCCOc1cc2ncc3c4ccc(C#N)cc4[nH]c3c2cc1OC | 0% | 6% | 54% | 72% | 33% | 10% | 0% | 60% | 0% | 0%
36 | c1ccc(Oc2ccc(Nc3ccnc4cc(-c5ccc(CNCCN6CCOCC6)o5)ccc34)cc2)nc1 [GW567145] | 23% | 1% | 0% | 0% | 0% | 24% | 0% | 16% | 40% | 0%
37 | CCn1c(-c2nonc2N)nc2c(C#CC(C)(C)O)ncc(OCCCCN)c21.O=C(O)C(F)(F)F.O=C(O)C(F)(F)F [GSK507274] | 19% | 15% | 48% | 0% | 0% | 12% | 5% | 7% | 0% | 15%
38 | O=C(Nc1n[nH]c2nc(-c3ccc(O)cc3)ccc12)C1CC1 [SB-710363] | 0% | 0% | 79% | 31% | 35% | 62% | 9% | 0% | 4% | 0%
39 | COc1ccc(CNC(=O)NC2CCN(c3ccnc(Nc4ccc(F)cc4)n3)CC2)cc1 [GSK1379788] | 18% | 0% | 0% | 5% | 5% | 40% | 0% | 7% | 16% | 3%
40 | C[C@@H]1CC[C@@H](C(=O)Nc2ccccc2)CN1c1cc(-c2ccc3c(N)n[nH]c3c2)nc(N)n1 [GSK2286062] | 0% | 0% | 0% | 5% | 15% | 33% | 0% | 13% | 0% | 7%
41 | Cc1ccc(C(=O)N2CC[C@@H](O)C2)cc1-n1c(C)cc(OCc2ccc(F)cc2F)c(Br)c1=O | 45% | 9% | 0% | 0% | 0% | 0% | 0% | 26% | 0% | 0%
42 | Cl.Cl.NCC(NCc1ccc(-c2ccnc3[nH]ccc23)s1)c1ccccc1 (stereo not drawn) [GSK1321565] | 43% | 13% | 5% | 99.8% | 59% | 34% | 0% | 53% | 31% | 27%
43 | Cc1ccc(S(=O)(=O)Nc2ccc(Nc3nccc(Nc4cccc5[nH]ncc45)n3)cc2)cc1 [GSK581271] | 5% | 12% | 17% | 50% | 0% | 9% | 0% | 0% | 0% | 3%
44 | Cc1occc1-c1ncc(OC[C@@H](N)Cc2c[nH]c3ccccc23)cc1-c1ccc2[nH]nc(C)c2c1.O=C(O)C(F)(F)F [GSK682037] | 7% | 7% | 21% | 0% | 29% | 75% | 38% | 30% | 0% | 4%
45 | Cn1cc(-c2ccc3c(c2)CCN3C(=O)Cc2cccc(Cl)c2)c2c(N)ncnc21 [GSK2606590] | 0% | 29% | 71% | 0% | 8% | 43% | 21% | 0% | 0% | 18%
